ADAM17 inh: inhibitors of human ADAM17; P78536; recombinant ADAM17, EDANS/DABCYL FRET peptide cleavage; inhibition, % at 6.95 µM; 0.83% of 370,000 active; AID 720648;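 active = inhibition above the mean of compounds lying between control limits plus 3 SD, set per campaign, cut at about 8.5% in these data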;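 note: 0% = DMSO-only wells as the low control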
Target sequence (P78536 215-824 limits assumed): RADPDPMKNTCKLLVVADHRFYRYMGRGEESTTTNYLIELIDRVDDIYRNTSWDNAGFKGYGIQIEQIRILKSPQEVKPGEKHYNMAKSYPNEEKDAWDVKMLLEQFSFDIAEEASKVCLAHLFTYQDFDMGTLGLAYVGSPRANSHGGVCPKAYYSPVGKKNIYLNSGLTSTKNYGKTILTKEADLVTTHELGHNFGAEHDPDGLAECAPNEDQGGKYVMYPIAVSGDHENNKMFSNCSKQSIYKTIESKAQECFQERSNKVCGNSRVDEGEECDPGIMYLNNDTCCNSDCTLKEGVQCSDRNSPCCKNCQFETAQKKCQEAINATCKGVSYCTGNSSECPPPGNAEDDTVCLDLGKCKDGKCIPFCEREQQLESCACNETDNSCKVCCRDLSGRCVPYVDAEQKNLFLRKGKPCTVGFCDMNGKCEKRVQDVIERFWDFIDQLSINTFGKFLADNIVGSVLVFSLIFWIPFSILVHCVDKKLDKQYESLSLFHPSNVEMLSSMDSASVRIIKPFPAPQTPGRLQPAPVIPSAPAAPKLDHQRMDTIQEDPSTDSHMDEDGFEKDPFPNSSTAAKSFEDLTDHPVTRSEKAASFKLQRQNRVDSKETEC
KLK7 zymogen act: activators of human kallikrein-7 zymogen; AID 652039; P49862; purified proKLK7, EDANS-DABCYL substrate fluorescence; 100% is mature enzyme control, 0% vehicle; activation, % at 7 µM; 0.9% of 370,000 active;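 active = activation above the mean of all tested compounds plus 3 SD, computed per campaign excluding outliers beyond control limits, cut at about 13% in these data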
ADAM10 inh: ADAM10 inhibition, QFRET primary screen; O14672; recombinant ADAM10, EDANS/DABCYL FRET peptide cleavage, 3 h; inhibition, % at 7 µM; 0.62% of 370,000 active;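 active = inhibition above a per-campaign cutoff equal to the mean of compounds falling between control-based bounds plus 3 SD, cut at about 20% in these data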;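 note: 0% = DMSO wells while the 100% control is not disclosed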
PLCb3 inh: PLC-beta3 (human) inhibition, primary screen; Purified PLC-beta3, fluorogenic substrate, fluorescence; inhibition, % at 12.2 µM; 0.18% of 370,000 active; AID 720704; Q01970; in the data active = inhibition above about 11%;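 note: 0% = median of compound wells on plate and 100% = full blocker control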
PLCg1 inh: blocks human PLC-gamma1 enzyme activity; purified PLC-gamma1, fluorogenic substrate, fluorescence; inhibition, % at 12.2 µM; 0.84% of 370,000 active; AID 720700; in the data active = inhibition above about 9.5%
ADAM10 confirm: human ADAM10 inhibition, confirmation. AID 743208. 1% of 2,100 active. ADAM10 QFRET peptide cleavage, EDANS fluorescence. inhibition, % at 6.95 µM. shares compounds with ADAM10 inh;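 active = inhibition above about 20% chosen separately for each screening run, limit read from the data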;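 note: 0% = DMSO wells and 100% = marimastat wells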
ADAM17 counter: ADAM17 inhibition, counter-screen for ADAM10 exosite hits; shares compounds with ADAM10 inh; ADAM17 QFRET peptide cleavage, EDANS fluorescence; inhibition, % at 6.95 µM; 0.5% of 2,100 active; AID 743214;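 active = mean triplicate inhibition above the solvent-only control wells' mean plus 3 SD, cut at about 12% in these data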;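 note: 0% = DMSO wells and 100% = marimastat wells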
ADAM10 ctr: ADAM10 inhibition, counter-screen for ADAM17 exosite hits; 47% of 2,900 active; AID 743256; recombinant ADAM10, EDANS/DABCYL FRET peptide cleavage, 3 h; inhibition, % at 6.95 µM; shares compounds with ADAM17 inh;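 active = mean inhibition over the triplicate runs exceeds the activity threshold set in the earlier primary screen, cut at about 20% in these data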;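 note: 0% = DMSO wells and 100% = marimastat wells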
ADAM17 confirm: confirmation of inhibitors of human ADAM17 | recombinant ADAM17, EDANS/DABCYL QFRET peptide cleavage | inhibition, % at 6.95 µM | shares compounds with ADAM17 inh | 65% of 2,900 active;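 active = mean inhibition across replicates above the hit cutoff set in the primary screen, cut at about 8.5% in these data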;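 note: 0% = DMSO wells and 100% = marimastat wells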
Active calls of the source: *; i = inactive; . = no result given; ! = not active in a repeat. Compounds with a hit are over-represented: about 2.9% of the library has one in this group of screens.

SMILES	ADAM17 inh	KLK7 zymogen act	ADAM10 inh	PLCb3 inh	PLCg1 inh	ADAM10 confirm	ADAM17 counter	ADAM10 ctr	ADAM17 confirm
O=C(COC(=O)/C=C/c1cccc(F)c1)Nc1ccccc1	0.5	-0.7	6.6	-1.4	0.2	.	.	.	.
COc1cccc2[nH]c(C(=O)NC(C)c3ccccc3)cc12 (stereo not drawn)	-43.3	2.2	-114.0	-211.4	-145.4	.	.	.	.
O=[N+]([O-])c1ccccc1C1Nc2cccc3cccc(c23)N1	0.3	-1.0	3.7	0.2	1.4	.	.	.	.
CCCCNC(=O)CN1C(=O)c2cccc(N)c2C1=O	-126.8	-30.5	-348.7	i	i	.	.	.	.
Cc1ccc(NC(=O)c2nc[nH]c2C(=O)N[C@@H](C)C(=O)OC(C)(C)C)cc1	13.9*	-0.6	27.3*	7.5	7.3	2.3	0.8	28.4*	12.4*
N#CCC[C@@H]1CC[C@]2(CCCN(C(=O)c3ccc4ccccc4n3)C2)O1	-0.4	-0.7	1.2	2.1	0.5	.	.	.	.
O=C(NCCc1cccs1)C1CC(c2cccc([N+](=O)[O-])c2)=NO1 (stereo not drawn)	-3.8	-0.1	-5.0	-1.1	0.2	.	.	.	.
CC(C)C[C@H](NC(=O)c1nc[nH]c1C(=O)NCc1ccccc1)C(=O)OCc1ccccc1	10.3*	0.5	25.4*	5.5	3.0	7.4	3.9	34.7*	15.7*
COc1ccc(NC(=O)CSc2cn[nH]n2)cc1OC	-0.2	-0.1	-4.0	-3.0	-1.0	.	.	.	.
CCCc1ccc(-c2cc(NC(=O)CSc3n[nH]c(N)n3)n(-c3ccccc3)n2)cc1	9.8*	-0.7	28.9*	4.1	1.0	3.5	1.6	29.2*	11.8*
COc1ccc(C2=Nc3ccccc3NC(=O)C2N(C(=O)c2ccnc3ccccc23)c2ccccc2)cc1 (stereo not drawn)	17.5*	-0.1	33.0*	-11.6	-8.5	3.3	0.6	21.5*	14.5*
CCOc1ccc(-n2c(SCC(=O)Nc3cccc4ccccc34)nnc2-c2ccccc2)cc1	-1.3	0.0	-4.5	1.9	-2.3	.	.	.	.
O=C(CSc1nc2ccccc2[nH]1)Nc1ccc(F)c(F)c1	10.1*	0.2	21.4*	4.7	7.0	0.8	0.2	9.5	4.1
Cc1ccc(NS(=O)(=O)c2ccc(N3CCN(c4ccc(O)cc4)CC3)c([N+](=O)[O-])c2)c(C)c1	10.2*	1.0	20.2*	-13.8	-18.3	5.7	-0.6	32.5*	18.8*
CN(C)c1ccc(NC(=O)/C=C/c2ccccc2Cl)cc1	11.6*	-0.3	22.5*	-0.3	-0.4	4.3	0.4	-1.2	1.5
FC(F)(F)c1cccc(NC(=S)NNC(=S)NCc2ccccc2)c1	11.6*	1.0	20.2*	2.3	6.1	5.8	2.8	31.4*	19.3*
COc1ccc(C(c2nnnn2Cc2ccccc2)N2CCN(c3ccccc3)CC2)cc1 (stereo not drawn)	0.9	-0.4	9.1	0.4	-0.8	.	.	.	.
CCOc1ccc(S(=O)(=O)N2CCN(CN3C(=O)CC4(CCCC4)C3=O)CC2)cc1	-4.1	-0.3	4.8	0.9	4.5	.	.	.	.
C=CC[C@@H](CC(=O)N(CCO)Cc1ccccc1)C(=O)N[C@@H](COC(=O)[C@@H](CC=C)CC(=O)OC(C)(C)C)Cc1c[nH]c2ccccc12	21.9*	0.4	45.3*	3.4	5.8	7.4	1.1	40.6*	21.0*
CCOC(=O)[C@]12CCCC=C1N(Cc1cccc3ccccc13)C(=O)[C@H](CC(=O)NCc1cccs1)C2	10.3*	0.1	27.0*	2.8	0.7	3.7	1.9	25.7*	16.3*
O=C(Nc1ccncc1)C1CCN(S(=O)(=O)c2ccccc2C(F)(F)F)CC1	1.4	0.0	2.0	1.9	3.7	.	.	.	.
O=C(CN1CCN(S(=O)(=O)c2ccc(Br)cc2)CC1)N/N=C/c1ccc(Cl)c([N+](=O)[O-])c1	11.3*	0.4	25.7*	2.6	2.9	1.8	0.5	26.1*	13.8*
O=C(CN1C(=O)NC2(CCCCCC2)C1=O)Nc1cccc(F)c1	-2.3	0.4	-6.6	-6.4	2.7	.	.	.	.
O=C1N[C@@H](Cc2c[nH]c3ccccc23)COC(=O)[C@@H](Cc2ccc(F)cc2)C/C=C\C[C@H]1CC(=O)N(CCO)Cc1ccccc1	9.7*	0.8	24.1*	3.7	6.0	4.1	1.8	30.3*	15.3*
CCOC(=O)C1=C(C)NC(=O)NC1C1CC=CCC1 (stereo not drawn)	0.6	0.3	2.7	1.3	3.6	.	.	.	.
SMILES	ADAM17 inh	KLK7 zymogen act	ADAM10 inh	PLCb3 inh	PLCg1 inh	ADAM10 confirm	ADAM17 counter	ADAM10 ctr	ADAM17 confirm
C[C@@H]1OCN(C)[C@H]2C[C@H]3c4[nH]c5cccc(-c6ccccc6)c5c4CCN3C[C@@H]12	-31.5	-1.9	-101.5	-259.6	-210.4	.	.	.	.
Cc1cc(C(=O)OC(C(=O)Nc2cccc(C(F)(F)F)c2)c2ccccc2)c(C)o1 (stereo not drawn)	15.9*	0.7	30.1*	5.1	2.6	7.3	2.5	38.2*	24.5*
O=C(/C=C/c1cccc(C(F)(F)F)c1)Nc1cccc(C(F)(F)F)c1	12.2*	0.7	25.8*	-0.5	-2.1	7.6	3.3	29.3*	16.5*
CCN(CC)c1ccc(NC(=O)/C=C\c2ccccc2Cl)cc1	14.3*	-0.7	26.8*	0.5	2.5	6.4	2.7	37.7*	18.8*
CCOc1ccc(S(=O)(=O)N(CC(=O)Nc2cc(C)on2)Cc2ccccc2Cl)cc1	15.9*	0.9	29.0*	9.9	8.1	1.4	0.5	13.1	8.2
COC(=O)[C@H](CC(C)C)N(CCCc1cn(Cc2ccc(C)cc2)nn1)S(=O)(=O)c1ccccc1Br	12.6*	0.3	22.7*	0.2	-1.9	5.4	1.9	23.7*	15.7*
Cc1ccc(C(=O)OCc2ccc3c(c2)OCO3)cc1S(=O)(=O)N1CCCCC1	13.0*	-0.1	20.8*	-1.4	3.6	4.4	1.4	15.2	9.4*
O=S(=O)(c1c(F)cccc1F)N(CCc1ccc(F)cc1)C[C@@H](O)COCc1ccccc1	15.2*	0.3	27.2*	6.7	3.5	6.8	1.1	39.1*	19.1*
COC(=O)c1cccc(-n2c(=O)n(Cc3ccccc3)c(=O)c3[nH]cnc32)c1C	-6.8	0.1	4.6	-7.7	0.0	.	.	.	.
